About 8,600 (12%) of roughly 69,000 compounds showed an effect of 50% or more. The sample holds strong results, similar compounds and a random draw of the others, so the mix is not that of the screen.

The subject of this assay is Plasmodium berghei. As to the kind of experiment: Screen against P. berghei liver stage (PbLuc), transformed with Luciferase, at 10uM. It is filed as functional, HepG2. Particulars: tested at 10 uM.
Take `N#CC1CCN(C(=O)NCCc2ccc(Cl)s2)CC1`: the INHIBITION is reported as -7.31%. Regarding `CN(C)C(=O)N[C@@H]1CN(Cc2ccc3c(c2)OCO3)[C@@H]2CCCO[C@@H]21`, the INHIBITION is listed as -15.5%.

For the compound `CN(Cc1cccc(F)c1)C(=O)CN1CCCCC1Cn1cncn1` (stereo not drawn), the INHIBITION amounted to 13.5%. In the case of `CC(=O)N1CCCC(c2cnc(-c3c(C)nn(C)c3C)cn2)C1` (stereo not drawn) it was 47.8%; in that of `CC(C)N1CCC2(CCCN(Cc3ccc(F)cc3)C2=O)C1` (stereo not drawn), 70.4%.

Take `COCC1c2c(cnn2C)CCN1Cc1cccc(C)c1` (stereo not drawn): the INHIBITION stood at 26.3%.

In the case of `c1cc(CNc2nnc(Cc3ccsc3)o2)cs1`, the INHIBITION is -86.6%. Under `CC(C)CCc1nc(CNCC2CCCN2c2cccnn2)cs1` (stereo not drawn) stands 61.3%; under `COc1ccc(CC(=O)N2CCN(c3nccn3C)CC2)cc1`, 40%. In the case of `CN(C)C(=O)N1CC2(CCNCC2)c2cc(F)ccc21`, the INHIBITION is given as -15.5%. Take `COc1nc2c(cc1C(=O)N1CC[C@H](CO)[C@@H](O)C1)CCC2`: the INHIBITION turned out to be 61%. As to `CN(Cc1cnn(-c2ccccc2)n1)CC1CCCN1c1cccnn1` (stereo not drawn), the INHIBITION is listed as 58.3%. Under `Cc1ccc2c(n1)N(CCn1cccn1)CCN(C(=O)NC(C)C)C2` stands -32%; under `COc1cccc(S(=O)(=O)CCN2CCN(CCO)CC2)c1`, 8.24%. Under `Cc1ccc(NC(=O)Nc2cnc(N3CCN(C)CC3)nc2)cc1` stands 37.4%; under `Cn1cc(CN2CCn3cnc(COCC4CC4)c3C2)cn1`, 5.63%; under `Cc1n[nH]c(C2CN(Cc3nnc(C4CC4)n3C)CCO2)n1` (stereo not drawn), 33.7%. Consider `Fc1cccc(N2CCOC3(CCCN(c4cnccn4)C3)C2)c1` (stereo not drawn), for which the INHIBITION is on record as 41%. Consider `Cn1c(CN2CCCC2)nnc1C1CCCN(C(=O)C2CCOCC2)C1` (stereo not drawn), for which the INHIBITION amounted to 70.1%. As for `O=S(=O)(NCC1OCCc2cn(CC3CCOCC3)nc21)C1CC1` (stereo not drawn), the INHIBITION came out at 29.8%. Take `Nc1ccc(C(=O)N2C[C@H]3CC[C@@H](C2)N(Cc2ccccc2)C3)cn1`: the INHIBITION is given as -20.8%. In the case of `Cc1nc(C)n(CC2CN(CC(=O)Nc3nccs3)CCO2)n1` (stereo not drawn) it was 30.1%. `COc1ccc(Cn2cc(C(=O)N(C)Cc3cnccn3)nn2)cc1`: the INHIBITION amounted to 21.5%.

On to `CC(CO)(CO)NC(=O)C1CCC(=O)N(Cc2ccc(Cl)cc2)C1` (stereo not drawn), for which the INHIBITION came out at 35.7%. For the compound `COCCc1noc(CN(C)C(=O)C(C)N2CCc3ccccc3C2)n1` (stereo not drawn), the INHIBITION worked out at 2.29%. In the case of `CC(C)N(C)Cc1cncc2c1CCN(C(=O)c1cccc(C#N)c1)C2`, the INHIBITION is listed as 12.7%. Turning to `CCNC(=O)[C@@H]1C[C@H](N)CN1Cc1ccc(-c2cc[nH]n2)o1`, the INHIBITION came to 61.9%. With `COCc1nc2cc(NCc3ncc[nH]3)ccc2o1`, the INHIBITION is reported as -10.8%. As to `Cc1nccn1-c1ccc(C(C)Nc2cnn(C)c(=O)c2Cl)cc1` (stereo not drawn), the INHIBITION turned out to be 52.6%. In the case of `CC(C)(C)NC(=O)[C@@H]1CNC[C@]12Cc1ccccc1C(=O)N2` it was 24.2%; in that of `COc1ccc(CNCc2c(C)nc3sc(C)cn23)c(OC)c1OC`, 64.6%; in that of `O=C(NC1CCN(c2cccc(OC(F)(F)F)c2)C1=O)C1CCC1` (stereo not drawn), 34.6%. Take `CN(CC(=O)Nc1nncs1)CC1CCCN1c1cccnn1` (stereo not drawn): the INHIBITION was 3.77%. In the case of `CN(Cc1ccco1)[C@@H]1CN(Cc2cccs2)C[C@@H]2CCCO[C@@H]21` it was 31.4%; in that of `CCc1ccc(S(=O)(=O)Nc2ccc(F)cc2C(=O)O)s1`, 5.605%. As to `Cc1cc(-c2cnc(NCc3cccnc3)nc2C(C)C)on1`, the INHIBITION is given as 69.4%. With `CC(=O)N1CCC2(CC1)c1ncc(-c3ccccc3)n1CCN2C(C)=O`, the INHIBITION is recorded as -15.3%. In the case of `CC(=O)Nc1nc(CN2CCCCC2Cn2cncn2)cs1` (stereo not drawn) it was 0.411%; in that of `CCNC(=O)N1CCC(Cc2cccc(C(N)=O)c2)C1` (stereo not drawn), 10.7%. As for `O=C(NCCN1CCOCC1)c1cnc(-c2ccccc2F)s1`, the INHIBITION is recorded as 41.6%.

Consider `O=C(CCN1CCCO1)N1CC[C@@H](c2ccc3ccccc3c2)[C@H](O)C1`, for which the INHIBITION is 8.74%. Under `Cn1nnc2c1C(COCC1CC1)CN(Cc1ccoc1)C2` (stereo not drawn) stands 42.3%. Under `CCc1nc(NS(=O)(=O)c2cc(C)ccc2F)no1` stands -7.9%; under `Cc1nc(C2CCCN2CCOCC2CC2)no1` (stereo not drawn), -77.6%; under `C1CC(N2Cc3nnn(CC4CC4)c3C(COCC3CC3)C2)C1` (stereo not drawn), 67.3%. Under `Cc1cc(C2CCCN(CCS(=O)(=O)c3ccccc3)C2)n[nH]1` (stereo not drawn) stands -9.76%; under `Cc1cc(NC(=O)NCC(C(C)C)N2CCOCC2)n(C)n1` (stereo not drawn), 28.8%; under `O=C(NCc1ccccc1)[C@H]1C[C@H]2CN(C(=O)NC3CCCC3)C[C@@H]1O2`, 7.65%. With `COCc1nc(-c2ccc(S(=O)(=O)N3CCCC3)cc2)cs1`, the INHIBITION is recorded as 61%.

`CC(c1ccccc1)N(C)C(=O)CNCCn1cccn1` (stereo not drawn): the INHIBITION worked out at 31.1%. For the compound `O=C([C@@H]1C[C@@H]2CCN(Cc3ccc4c(c3)OCO4)C[C@@H]2O1)N1CCCC1`, the INHIBITION is listed as 33.4%. Under `c1ccc(-c2nc(CNCC3CCCN3c3cccnn3)co2)cc1` (stereo not drawn) stands -17.7%.

Take `CS(=O)(=O)CCNC(=O)c1cc2ccccc2nc1N1CCCC1`: the INHIBITION turned out to be -1.37%.

The values above are taken from ChEMBL document CHEMBL4513216, “Probing the Open Global Health Chemical Diversity Library for Multistage-Active Starting Points for Next-Generation Antimalarials” (ACS Infect Dis, 2020).
